# Screen size: about 360,000 compounds; about 11,000 (3.1%) were called active. Inconclusive results (about 2%) are left out. Rule as the data show it: active = fluorescence intensity above about 16000; inconclusive = no clear call, values can overlap the other calls; inactive = below that. What follows is part of a selection rich in actives, with near analogues and random picks from the rest.
# Test: counter-screen for toxin protease inhibitors: compound fluorescence, primary screen, artefact control for toxin protease inhibitor project, biochemical, multiplex microsphere, HTS (AID 624483)
# Details: compound autofluorescence counterscreen, microsphere flow cytometry; stronger effect = higher value
row,Structure (SMILES),fluorescence intensity
1,CCCC(C)n1[nH]c(=O)c2c1NC(=O)CSC2c1ccc(OC)c(OC)c1 (configuration not stated),20600 (active)
2,O=C(Nc1ccc(N2CCOCC2)cc1)c1cccc(S(=O)(=O)N2CCOCC2)c1,2540 (inactive)
3,COc1ccc(Cn2c(=O)oc3ccccc32)cc1,2890 (inactive)
4,O=C(CCc1nc2sc3c(c2c(=O)[nH]1)CCCC3)NCC(=O)Nc1ccccc1Br,3820 (inactive)
5,COCCCn1cc(CN2CC(N(C)C)CS2(=O)=O)nn1 (configuration not stated),4380 (inactive)
6,CC1(C(=O)NS(=O)(=O)c2ccc(Cl)cc2)CCN1C(=O)CC1CCCC1 (configuration not stated),3020 (inactive)
7,CN1C(=O)C2(OCCCO2)c2cc(Cl)ccc21,3420 (inactive)
8,Cc1ccc2[nH]c(=O)c(-c3nc4c(C)cccn4c3NCc3ccco3)cc2c1,2400 (inactive)
9,CC(C)CCn1c(CN(C)Cc2ccccc2)nc2c1c(=O)n(C)c(=O)n2C,21400 (active)
10,Cc1ccc(S(=O)(=O)c2ccc(Cl)cc2)cc1S(=O)(=O)NC(C(=O)O)C(C)C (configuration not stated),1970 (inactive)
11,COc1ccc(Cl)cc1NC(=O)CN(C)C(=O)CNC(=O)C12CC3CC(CC(C3)C1)C2,22500 (active)
12,Cc1ccc(C(=O)O)c(NC=O)c1OCc1ccccc1,4160 (inactive)
13,COc1ccc2c(c1)CCc1c(C(=O)N3CCCC3)noc1-2,21100 (active)
14,CCN(CC)C(=O)CSc1nnc(-c2ccc(S(=O)(=O)NCc3ccccc3Cl)cc2)o1,16600 (active)
15,CCn1c(C)nc2cc(C(=O)NNS(=O)(=O)c3ccc(C)cc3C)ccc21,22500 (active)
16,O=C(CSc1nc2ccccc2o1)N1CCN(c2ccc(Cl)cc2)CC1,6400 (inactive)
17,Cc1ccccc1-c1csc(C(O)c2cccc(Cl)c2)n1 (configuration not stated),3550 (inactive)
18,CCC(=O)OCc1c(C(F)(F)F)nn(C)c1Oc1cccc(C(F)(F)F)c1,18100 (active)
19,COc1ccc2cc(C(=O)NCC3CCCO3)[nH]c2c1 (configuration not stated),3630 (inactive)
20,CCCCn1nnnc1C1(C)CCC(=O)N1Cc1ccc(OC)c(OC)c1 (configuration not stated),5290 (inactive)
21,O=C1NC[C@H](Cc2ccc(O)cc2)N(C[C@@H]2CCCN2C[C@H](Cc2ccccc2)N2C[C@H](Cc3ccccc3)N(CC3CCCCC3)C(=O)C2=O)C1=O,7010 (inactive)
22,CC12CCC(=O)C=C1CCC1C2C(O)CC2(C)C1CCC2(O)C(O)CO (configuration not stated),5610 (inactive)
23,c1ccc2c(C[n+]3csc4ccccc43)cccc2c1,24500 (active)

row,Structure (SMILES),fluorescence intensity
1,Cc1ccc(C(=O)OCC(=O)NCc2ccc3c(c2)OCO3)s1,3100 (inactive)
2,C=C1C(=O)[C@]23C[C@H]1CCC2[C@@]1(C)C(C[C@@H]3O)[C@](C)(C(=O)O)CC[C@@H]1O (some centres not stated),4260 (inactive)
3,CC(C)COc1ccc(C(=O)NNC(=O)CCC(=O)c2cccs2)cc1,4110 (inactive)
4,CCn1c(SCC(=O)NNC(=O)c2ccc(OC)cc2)nnc1C(C)C,6340 (inactive)
5,CCCCN1C(=O)C(CC(=O)NCc2cccs2)CC(C(=O)N2CCCCCC2)=C1C (configuration not stated),5770 (inactive)
6,Cc1c(C=O)c2ccccn2c1C(=O)c1ccncc1,20400 (active)
7,Cc1ccc(Cn2c(C)c(C(=O)NCc3ccccc3C(F)(F)F)sc2=O)cc1,5600 (inactive)
8,CCC(CC)C(=O)Nc1cccc(C(=O)N2CCCC2)c1,9330 (inactive)
9,CCOc1ccc(C(=O)NCCCN2CCCC2=O)cc1,3040 (inactive)
10,CC1(C(=O)NS(=O)(=O)c2ccc(C#N)cc2)CCN1C(=O)c1ccc(C2CCCCC2)cc1 (configuration not stated),3450 (inactive)
11,COc1ccc(C)cc1S(=O)(=O)NC1CCCCC1,20200 (active)
12,O=[N+]([O-])c1ccccc1/C=N/n1c(COc2ccccc2)n[nH]c1=S,22400 (active)
13,C#Cc1cc(N2CCN(C(=O)c3ccoc3)CC2)n2nc(-c3cccc(Cl)c3)cc2n1,4220 (inactive)
14,C=CCc1cccc2cc(C(=O)NC3CCCC3)c(=O)oc12,2230 (inactive)
15,O=[N+]([O-])c1ccc(C=Nc2ccc(Cl)cc2Cl)s1,22300 (active)
16,Cc1ccc(-c2csc(N(Cc3ccco3)C(=O)c3cccs3)n2)cc1,2850 (inactive)
17,COCc1cccc(-c2csc(C(O)c3ccc(F)cc3)n2)c1 (configuration not stated),3440 (inactive)
18,COc1ccc(OC)c(CNC(=O)C2CCCN(c3nc4ccccc4o3)C2)c1 (configuration not stated),15800 (inactive)
19,CCOC(=O)C1CCN(C(=O)/C=C/c2cc(OC)c(OC)c(OC)c2)CC1,2640 (inactive)
20,O=S1(=O)CC(N2CCN(CCO)CC2)CN1Cc1cn(Cc2cccc(Cl)c2)nn1 (configuration not stated),5760 (inactive)
21,CCOC(=O)c1sc(NC(=O)CSc2nc(C)cc(C(F)(F)F)n2)c(C#N)c1C,20700 (active)
22,CCOc1ccc(C(=O)Nc2nccs2)cc1[N+](=O)[O-],2430 (inactive)
23,CCCS(=O)(=O)N1CCCC(C(=O)NCc2ccco2)C1 (configuration not stated),2870 (inactive)

row,Structure (SMILES),fluorescence intensity
1,COc1ccc(C(NC(=O)C2CCN(CCCc3ccccc3)CC2)c2cccs2)cc1 (configuration not stated),3340 (inactive)
2,Cc1cc(O)ccc1-c1cc(C(=O)NCc2cc(C(F)(F)F)cc(C(F)(F)F)c2)[nH]n1,4030 (inactive)
3,CC(Sc1ccccc1F)C(=O)Nc1cccc(S(=O)(=O)N2CCOCC2)c1 (configuration not stated),4000 (inactive)
4,COc1ccc(-c2ccc(C(=O)NC(C)C)c3occc23)c(C)c1,3110 (inactive)
5,C=CCN(CC=C)S(=O)(=O)c1ccc(C(=O)Nc2nc3c(s2)CCc2ccccc2-3)cc1,11000 (inactive)
6,CCCS(=O)(=O)NC(=O)C1(C)CCCN(C(=O)c2cccs2)C1 (configuration not stated),3930 (inactive)
7,CC(C)CN(C(=O)Cn1c(=O)cnc2ccccc21)C1CCS(=O)(=O)C1 (configuration not stated),7550 (inactive)
8,CC(=O)c1cccc(NC(=O)[C@@H](NC(N)=O)C(C)C)c1,3400 (inactive)
9,CCOCCCN1C(=O)CN(C2CCCCC2)C(=O)C1c1ccc(OCC)c(OC)c1 (configuration not stated),15500 (inactive)
10,O=C(NCC(=O)N1CCC2(CC1)NCCc1[nH]cnc12)c1ccc(Br)cc1,4440 (inactive)
11,CC(=O)Nc1cccc(-c2cc(NC=O)c3ncc(-c4ccc(F)c(Cl)c4)n3c2)c1,4090 (inactive)
12,Cc1cc2c(cc1C)N1C(=O)c3cc4ccccc4cc3NC(=O)C1C(=O)N2 (configuration not stated),5850 (inactive)
13,OC(c1ccc(F)cc1)c1ncc(-c2cccc(C(F)(F)F)c2)[nH]1 (configuration not stated),2920 (inactive)
14,CCCCn1nc(C(=O)N2CCc3ccccc32)c2ccccc2c1=O,23400 (active)
15,COc1ccc(Sc2ccc(NC(=O)c3cccc(Cl)c3)cc2C#N)cc1,3440 (inactive)
16,CN(Cc1ccccc1)C(=O)[C@@H]1CCCN1C(=O)[C@@H]1CCCN1C(=O)c1c(F)cccc1F,5720 (inactive)
17,C#CCSc1nnc(-c2sc3ccccc3c2Cl)o1,19600 (active)
18,Cc1nc2c(OCc3ccc(Cl)cc3)cccn2c1N(C)Cc1cccs1,3830 (inactive)
19,COc1ccccc1Nc1ncc(C(C)=O)c(C)n1,2840 (inactive)
20,CCOC(=O)[C@]12CCCC=C1N(Cc1ccc3c(c1)OCO3)C(=O)[C@H](CC(=O)N1CCN(C(=O)c3ccco3)CC1)C2,3930 (inactive)
21,Cc1cccc(C)c1N1CCN(S(=O)(=O)N2CCOCC2)CC1,23800 (active)
22,COc1cccc(CN(C)C(=O)CC[C@H]2O[C@@H](n3cnc4c(NC(=O)c5ccccc5)ncnc43)[C@H](O)[C@@H]2O)c1,5840 (inactive)
23,Cc1noc(C)c1C(=O)OCC(=O)N1CCN(S(=O)(=O)c2ccc3ccccc3c2)CC1,4540 (inactive)

row,Structure (SMILES),fluorescence intensity
1,CSc1ccc(/C=N/NC(=O)c2cccc(Cl)c2)cc1,2570 (inactive)
2,CC1(C)CC(=O)C=C(NCCCNC2CCCCC2)C1,16400 (active)
3,O=C(NCc1ccc(F)cc1)c1cc(C2CCCCN2C(=O)C2CCCCC2)on1 (configuration not stated),3660 (inactive)
4,O=C(c1cccc(S(=O)(=O)N2CCOCC2)c1)N1CCOCC1,25300 (active)
5,CC(=O)c1cccc(-c2cnc3c(NC=O)cc(-c4cccc(C(=O)N(C)C)c4)cn23)c1,4000 (inactive)
6,CO/N=C/c1ccc(N2CCN(C(=O)c3cccc(Cl)c3)CC2)c([N+](=O)[O-])c1,22700 (active)
7,Cc1cc(C(=O)COc2ccc(Br)cc2F)c(C)n1C1CC1,4210 (inactive)
8,Cc1ccc(CNC(=O)Nc2nnc([C@H]3C[C@H](O)[C@@H](CO)O3)s2)cc1,2810 (inactive)
9,CCCCOc1ccc(-c2nnc(-c3ccco3)o2)cc1,21200 (active)
10,COC(=O)c1cc(C)sc1NC(=O)CC1Nc2ccccc2NC1=O (configuration not stated),4220 (inactive)
11,Cc1ccc(C(C)NC(=O)Cn2nc(C)c([N+](=O)[O-])c2C)cc1 (configuration not stated),8570 (inactive)
12,FC(F)(F)c1ccccc1Cc1c(-c2ccccc2)nc2c3ccccc3ccn12,6460 (inactive)
13,NC(=O)CSc1nnc(NC(=O)c2ccc(Br)o2)s1,5930 (inactive)
14,COc1ccc(C2=NS(=O)(=O)N(C)C(C(=O)N3CCCCC3)=C2)cc1,5200 (inactive)
15,NC(=O)C1CCN(C(=O)COc2ccc3c4c(c(=O)oc3c2)CCC4)CC1,5000 (inactive)
16,CC(=O)NC(c1cccc(F)c1)c1nc(-c2cccc(F)c2)cs1 (configuration not stated),2910 (inactive)
17,CCOc1ccc(CCN2C(=O)C(=O)N([C@@H](Cc3ccc(O)cc3)CN3CCC[C@H]3CN3C(=O)C(=O)NC[C@@H]3CC(C)C)C[C@@H]2Cc2ccccc2)cc1,4410 (inactive)
18,COc1ccc(C(C(=O)NC2CCCC2)N(CCCO)C(=O)Cn2nnc(-c3ccc(C)o3)n2)cc1 (configuration not stated),5780 (inactive)
19,COc1ccc(C2=NO[C@@H]3C(=O)N(Cc4ccccc4)C(=O)[C@H]23)cc1OC,8330 (inactive)
20,O=C(NCCCNc1ccc([N+](=O)[O-])cc1Cl)c1ccccc1F,4790 (inactive)
21,CCOc1ccc(CNC(=O)C2CCCN(c3nnc(C)c4c(C)n(-c5ccccc5)nc34)C2)cc1 (configuration not stated),9860 (inactive)
22,CC(=O)Nc1ccc(NC(=O)C2CCCN(S(=O)(=O)c3ccc(Cl)cc3)C2)cc1 (configuration not stated),5830 (inactive)
23,C[C@H]([C@@H](O)[C@@H](O)[C@@H](C)C(C)(C)C)[C@H]1CC[C@H]2C3CC[C@H]4C[C@H](OS(=O)(=O)O)[C@@H](OS(=O)(=O)O)C[C@]4(C)[C@H]3CC[C@]12C (some centres not stated),4680 (inactive)
